Measurements taken from the supplement of paper PMC9262897, “Low-cost anti-mycobacterial drug discovery using engineered E. coli” (Nature Communications, 2022).
Where a name gives a salt, the structure may show the parent alone. ± gives the standard deviation of the averaged measurements.

Key:
Assay in all cases: growth (OD600 after 10 h); higher = more growth (less inhibition)
[1] = test system: E. coli TESEC Alr+ wild-type control; conditions: compound 0.1 mM; raw OD600 reference: median of DMSO wells 0.241, cell-free background 0.041
Procedure: (§1)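 TESEC Mtb Alr E. coli, or the Alr+ wild-type control, in 384-well plates with Prestwick library compounds at 0.1 mM and 1% DMSO, across arabinose induction levels of 1E3 to 1E7 nM. Growth is read as OD600 after 10 h at 37 °C in triplicate biological replicates.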

E. coli TESEC Mtb Alr [2] = conditions: compound 0.1 mM
Procedure: as §1

E. coli TESEC Mtb Asd = conditions: compound 0.1 mM
Procedure: (§2)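 TESEC E. coli strains in which the native enzyme is deleted and replaced by arabinose-inducible Mtb Asd, DapB, CysH or TrpD, each grown in its selective medium. Strains were screened against the Prestwick library at 0.1 mM and 1% DMSO in 384-well format at low and high arabinose induction. Growth is read as OD600 after 10 h in triplicate.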

E. coli TESEC Mtb DapB = conditions: compound 0.1 mM
Procedure: as §2

[3] = test system: E. coli TESEC Alr+ wild-type control; conditions: compound 0.1 mM; raw OD600 reference: median of DMSO wells 0.49, cell-free background 0.052
Procedure: (§3)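 TESEC Mtb Alr E. coli (ΔaraC ΔtolC ΔentC Δalr ΔdadX, arabinose-inducible Mtb Alr) or the Alr+ wild-type control strain, grown in defined M9-fructose medium without D-alanine in 96-well plates with Prestwick library compounds at 0.1 mM and 1% DMSO. Low Alr induction is 0.1 µM arabinose and high induction is 10 mM arabinose.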

E. coli TESEC Mtb Alr [4] = conditions: compound 0.1 mM; remark: listed apart in the source
Procedure: as §3

[5] = arabinose 1000 nM, raw OD600 reference: median of DMSO wells 0.294, cell-free background 0.041
[6] = arabinose 10000 nM, raw OD600 reference: median of DMSO wells 0.264, cell-free background 0.041
[7] = arabinose 100000 nM, raw OD600 reference: median of DMSO wells 0.201, cell-free background 0.041
[8] = arabinose 1000000 nM, raw OD600 reference: median of DMSO wells 0.193, cell-free background 0.041
[9] = arabinose 10000000 nM, raw OD600 reference: median of DMSO wells 0.146, cell-free background 0.041
[10] = arabinose induction (level): High, raw OD600 reference: median of DMSO wells 0.331, cell-free background 0.041
[11] = arabinose induction (level): Low, raw OD600 reference: median of DMSO wells 0.417, cell-free background 0.041
[12] = arabinose induction (level): High, raw OD600 reference: median of DMSO wells […], cell-free background 0.041
[13] = arabinose induction (level): Low, raw OD600 reference: median of DMSO wells 0.227, cell-free background 0.041
[14] = arabinose 100 nM, raw OD600 reference: median of DMSO wells 0.413, cell-free background 0.052
[15] = arabinose 10000000 nM, raw OD600 reference: median of DMSO wells […], cell-free background 0.052

Compound	growth [1]	growth (E. coli TESEC Mtb Alr [2]; [5])	growth (E. coli TESEC Mtb Alr [2]; [6])	growth (E. coli TESEC Mtb Alr [2]; [7])	growth (E. coli TESEC Mtb Alr [2]; [8])	growth (E. coli TESEC Mtb Alr [2]; [9])	growth (E. coli TESEC Mtb Asd; [10])	growth (E. coli TESEC Mtb Asd; [11])	growth (E. coli TESEC Mtb DapB; [12])	growth (E. coli TESEC Mtb DapB; [13])	growth [3]	growth (E. coli TESEC Mtb Alr [4]; [14])	growth (E. coli TESEC Mtb Alr [4]; [15])
CC12CC3CC(C)(C1)CC(N)(C3)C2 [Memantine Hydrochloride]	0.161 ± 0.005	0.207 ± 0.007	0.237 ± 0.017	0.184 ± 0.0066	0.195 ± 0.019	0.175 ± 0.0048	0.256 ± 0.039	0.155 ± 0.011	0.165 ± 0.011	0.199 ± 0.0086	0.503 ± 0.12	0.398 ± 0.018	0.392 ± 0.018
N=c1nc(N2CCCCC2)cc(N)n1O [Minoxidil]	0.244 ± 0.0093	0.28 ± 0.0067	0.247 ± 0.014	0.225 ± 0.0082	0.166 ± 0.0034	0.148 ± 0.0099	0.371 ± 0.048	0.384 ± 0.054	0.18 ± 0.0054	0.209 ± 0.019	0.45 ± 0.038	0.406 ± 0.0072	0.379 ± 0.034
COc1ccc(-c2cc(=S)ss2)cc1 [Anethole-trithione]	0.182 ± 0.013	0.232 ± 0.008	0.218 ± 0.019	0.18 ± 0.0053	0.12 ± 0.026	0.168 ± 0.0049	0.211 ± 0.018	0.263 ± 0.022	0.193 ± 0.0052	0.218 ± 0.011	0.616 ± 0.027	0.4304 ± 0.0029	0.369 ± 0.019
CCOC(=O)[N-]c1c[n+](N2CCOCC2)no1 [Molsidomine]	0.245 ± 0.0064	0.307 ± 0.0077	0.27 ± 0.0035	0.244 ± 0.048	0.182 ± 0.0019	0.166 ± 0.0027	0.305 ± 0.1	0.338 ± 0.084	0.207 ± 0.022	0.23 ± 0.02	0.562 ± 0.037	0.408 ± 0.014	0.313 ± 0.022
CN1C(C)(C)CCCC1(C)C [Pempidine tartrate]	0.245 ± 0.0082	0.307 ± 0.017	0.284 ± 0.0059	0.183 ± 0.026	0.196 ± 0.0024	0.143 ± 0.011	0.343 ± 0.023	0.434 ± 0.024	0.203 ± 0.024	0.239 ± 0.043	0.572 ± 0.089	0.4074 ± 0.0021	0.335 ± 0.011
CN1CCc2c(c3ccccc3n2Cc2ccccc2)C1 [Mebhydroline 1,5-naphtalenedisulfonate]	0.175 ± 0.0028	0.218 ± 0.0081	0.267 ± 0.012	0.199 ± 0.02	0.133 ± 0.0032	0.157 ± 0.005	0.179 ± 0.014	0.278 ± 0.055	0.187 ± 0.017	0.207 ± 0.0028	0.4471 ± 0.0035	0.404 ± 0.0065	0.261 ± 0.034
CCOC(=O)C1=C[C@]2(CC)CCCN3CCc4c(n1c1ccccc41)[C@@H]32 [Vinpocetine]	0.216 ± 0.0075	0.271 ± 0.015	0.25 ± 0.0089	0.184 ± 0.015	0.145 ± 0.005	0.143 ± 0.0046	0.232 ± 0.0031	0.379 ± 0.069	0.164 ± 0.0032	0.191 ± 0.0094	0.557 ± 0.044	0.4094 ± 0.0032	0.337 ± 0.016
CN1CCC(=C2c3ccccc3CC(=O)c3sccc32)CC1 [Ketotifen fumarate]	0.196 ± 0.0062	0.254 ± 0.0091	0.246 ± 0.01	0.206 ± 0.032	0.131 ± 0.0024	0.143 ± 0.0042	0.198 ± 0.036	0.39 ± 0.042	0.239 ± 0.043	0.217 ± 0.02	0.54 ± 0.048	0.405 ± 0.0086	0.303 ± 0.017
Cc1cc(-n2c(=O)[nH]c(=O)n(C)c2=O)ccc1Oc1ccc(SC(F)(F)F)cc1 [Toltrazuril]	0.0494 ± 0.013	0.0602 ± 0.032	0.0431 ± 0.006	0.0449 ± 0.0059	0.0576 ± 0.031	0.0455 ± 0.0035	0.0752 ± 0.012	0.203 ± 0.057	0.227 ± 0.017	0.254 ± 0.016	0.137 ± 0.043	0.0828 ± 0.028	0.0543 ± 0.0016
CC=CC(=O)N(CC)c1ccccc1C [Crotamiton]	0.242 ± 0.01	0.329 ± 0.028	0.269 ± 0.014	0.236 ± 0.014	0.181 ± 0.0031	0.158 ± 0.017	0.473 ± 0.015	0.467 ± 0.02	0.236 ± 0.053	0.235 ± 0.03	0.489 ± 0.022	0.4 ± 0.02	0.32 ± 0.0055
Clc1ccccc1CN1CCc2sccc2C1 [Ticlopidine hydrochloride]	0.0758 ± 0.011	0.0555 ± 0.015	0.0438 ± 0.0013	0.0705 ± 0.024	0.0437 ± 0.00091	0.0565 ± 0.0013	0.236 ± 0.03	0.323 ± 0.07	0.195 ± 0.0059	0.23 ± 0.029	0.429 ± 0.015	0.345 ± 0.085	0.06587 ± 0.00038
Cc1[nH]cnc1CN1CCc2c(c3ccccc3n2C)C1=O [Alosetron hydrochloride]	0.197 ± 0.0093	0.26 ± 0.0044	0.233 ± 0.014	0.225 ± 0.0049	0.178 ± 0.008	0.1498 ± 0.001	0.287 ± 0.076	0.263 ± 0.027	0.196 ± 0.017	0.262 ± 0.041	0.563 ± 0.075	0.387 ± 0.012	0.289 ± 0.0097
CN(N=O)C(=O)N[C@H]1C(O)O[C@H](CO)[C@@H](O)[C@@H]1O (mixture of isomers) [Streptozotocin]	0.197 ± 0.0036	0.259 ± 0.028	0.2526 ± 0.0016	0.147 ± 0.0062	0.14 ± 0.0077	0.0717 ± 0.0018	0.243 ± 0.0054	0.305 ± 0.045	0.192 ± 0.016	0.206 ± 0.015	0.226 ± 0.025	0.378 ± 0.019	0.0602 ± 0.0034
COc1ccc2cc([C@@H](C)C(=O)O)ccc2c1 [(R) -Naproxen sodium salt]	0.263 ± 0.0059	0.311 ± 0.018	0.275 ± 0.0043	0.198 ± 0.0079	0.183 ± 0.0045	0.141 ± 0.0034	0.484 ± 0.02	0.341 ± 0.077	0.196 ± 0.014	0.216 ± 0.052	0.448 ± 0.03	0.408 ± 0.0092	0.317 ± 0.0088
